Reference: PubChem BioAssay AID624396 (The Scripps Research Institute Molecular Screening Center, 2012)
Calls of active or inactive are those of the source.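 How the source made its calls: active means over 15% of cells apoptotic at 25 µM, or half-maximal dose of 10 µM or lower; inactive means the rest.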

System: MCL1 1780
Assay: pro-apoptotic nuclear morphology in cancer cells – imaging, DAPI staining, cell line panel, probe, mechanism study for MCL1-BIM inhibitor project, late-stage follow-up (AID 624396)
Conditions: at 25 µM, active compounds read high

With `CCN1CCN(C(c2ccc(C(F)(F)F)cc2)c2ccc3cccnc3c2O)CC1` (stereo unspecified) the apoptosis was 99% (active).
